# Test results as given in PubChem BioAssay (NCATS).
# Values without a mark were called inactive. Calls of active or inactive are those of the source. The call rests on the fitted dose curve; in most records, active means well fitted activation curve with a large enough effect; inconclusive means small, poorly fitted or top-dose-only effect; inactive means flat fitted curve, though single readings scatter.
# Test: Cellular Toxicity (caspase-3) Mesangial (AID 660);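 further: combined caspase 3 and 7 activity read by Caspase-Glo luminescence; cells exposed to compound for 16 h before the caspase read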
# Settings: mesangial cells, normalized: DMSO 0%, 100 µM tamoxifen 100%; at 91.7 µM (top of the series)
# Excerpt: NIH Chemical Genomics Center [NCGC]
# NIH Molecular Libraries Screening Centers Network [MLSCN]
# National Institutes of Environmental Health Sciences [NIEHS]
# National Toxicology Program [NTP]
# We have developed a 1536-well cell-based assay for quantitative high throughput screening (qHTS) against a number of cell lines to determine in vitro caspase 3/7 of small molecules. This particular assay uses the mesangial cell line which is derived from normal human renal glomeruli.
# NCGC Assay Protocol Summary:
# The Caspase-Glo 3/7 assay (Promega) is a homogeneous method to measure caspase-3 and caspase-7 activities in cultured cells. The quantitation of caspase 3/7 activity is based on the cleavage of a peptide-aminoluciferin substrate. After caspase cleaves the substrate the free aminoluciferin is liberated and serves as the substrate of luciferase, which generates the light. The luminescent signal is proportional to amount of caspase 3/7 activity present.
# Using the Caspase-Glo 3/7 assay, the amount of caspase 3/7 activity was measured in the mesangial cell line with complete culture medium following compound treatment for 16 hours. The assay was performed in opaque white 1536-well plates. In the screen, tamoxifen and doxorubicin were used as positive controls. Library compounds were measured for their ability to cause the activation of caspase 3/7 in the cell line, as reflected by an increase in luminescence signal, in a concentration-dependent manner. Data were normalized to the controls for basal activity (DMSO only) and 100% stimulation (100 uM tamoxifen). AC50 values were determined from concentration-response data modeled with the standard Hill equation.
# qHTS protocol for caspase 3/7 assay in mesangial cell line
# [Step] [Parameter] [Value] [Description]
# 1. Reagent; 5 uL; 1000 mesangial cells/well
# 2. Time; 5 hr; 37 °C incubation
# 4. Controls; 23 nL; Tamoxifen 0.23 uM to 100 uM & doxorubicin 7.0 pM to 100 uM
# 5. Time; 16 hr; 37 °C incubation
# 6. Reagent; 5 uL; Caspase-Glo 3/7 reagent
# 7. Time; 20 min; Room Temperature
# 8. Detection; Luminescence; Viewlux plate reader
# Keywords: caspase 3/7, apoptosis, mesangial cell line, luminescence, NTPHTS, NTPHTS_NCGC, NIEHS, EPA, DSSTox, MLSMR, MLSCN, NIH Roadmap, qHTS, NCGC
row,Structure (SMILES),caspase-3 activation
1,CN(C)CCC(c1ccccc1)c1ccccn1 (centres undefined),0.331%
2,O=c1c(-c2ccc(O)cc2)coc2cc(O)ccc12,-3.39%
3,CCCNC(=O)NS(=O)(=O)c1ccc(Cl)cc1,-0.968%
4,CC1=C(/C=C/C(C)=C/C=C/C(C)=C/C(=O)Nc2ccc(O)cc2)C(C)(C)CCC1,91% (active)
5,O=c1c(O)c(-c2ccc(O)cc2)oc2cc(O)cc(O)c12,-0.85%
6,O=C(O)c1cc(O)c2c(c1)C(=O)c1cccc(O)c1C2=O,-1.07%
7,CCCCC1C(=O)N(c2ccccc2)N(c2ccccc2)C1=O,0.46%
8,O=c1cc(-c2ccc(O)cc2)oc2cc(O)cc(O)c12,-2.47%
9,O=C1NC(=O)C(c2ccccc2)(c2ccccc2)N1,0.351%
10,CC(=O)c1ccc(S(=O)(=O)NC(=O)NC2CCCCC2)cc1,0.0312%
11,O=C(O)Cc1cccc2ccccc12,0.654%
12,CCn1cc(C(=O)O)c(=O)c2ccc(C)nc21,-0.0498%
13,CC(=O)O[C@]1(C(C)=O)CC[C@H]2[C@@H]3C=C(Cl)C4=CC(=O)[C@@H]5C[C@@H]5[C@]4(C)[C@H]3CC[C@@]21C,-0.0763%
14,O=c1[nH]cnc2c1ncn2[C@H]1CC[C@@H](CO)O1,-0.684%
